# Screening results as filed in PubChem BioAssay.
# VCAM1 pot: potentiators of TNFa-induced VCAM1 expression, primary screen, imaging, HUVEC, TNFa stimulus, immunofluorescence | HUVEC TNFa-stimulated VCAM-1 immunofluorescence, high-content imaging; scaled per plate to unstimulated/TNFa-only wells | activation, % at 2 µM | 93,000 compounds, 0.19% hits | AID 808, 2007;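 active = activation above the screen mean plus 3 SD, with well images confirming the hit on visual review, cut at about 28% in these data, passing the limit was not always enough; inconclusive = activation above that limit but images do not confirm it; inactive = activation not above that limit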;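 also: signal is the number of cytoplasmic VCAM-1 stained grains per positive cell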
# VCAM1 pot conf: potentiators of TNFa-induced VCAM1 expression, confirmation, imaging, HUVEC, triplicate retest | shares compounds with VCAM1 pot | HUVEC TNFa-stimulated VCAM-1 immunofluorescence imaging | activation, % at 2 µM | 230 tested, under 10 active;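 active = activation above 30% in triplicate retests at 2 µM, then confirmed by visual review of the well images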;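 also: scaled per plate between unstimulated and TNFa-stimulated DMSO control wells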
# Active calls of the source: *; ? = inconclusive. This is one part of a sample in which hits are shown more often than they occur.
SMILES,VCAM1 pot,others
O=c1[nH]c2cc3c(cc2cc1C(c1nnnn1C1CCCCC1)N1CCSCC1)OCCO3 (configuration not stated),5.6,
O=C(Oc1ccc2ccccc2c1)c1ccccc1,3.8,
COC(=O)CCCC[C@@H]1SC[C@@H](NC(=O)OC)[C@@H]1NC(=O)OC,-6.9,
COc1ccccc1N(CC(=O)NCCSc1ccccc1)S(C)(=O)=O,?,VCAM1 pot conf=-1.4
O=C(NCc1ccco1)c1sc2cc(Cl)ccc2c1Cl,64.3*,VCAM1 pot conf=-12.8
CCCc1[nH]nc2c1C(c1ccc(OC)c(CSC3=NCCS3)c1)C(C#N)=C(N)O2 (configuration not stated),-4.7,
CNc1nc(NC)nc(-n2c(C(F)(F)F)nc3ccccc32)n1,1.5,
O=C(CCCOc1ccccc1)Nc1ccc2c(c1)OCCO2,-7.6,
C=CCC(C=C)S(=O)(=O)c1ccc(C)cc1 (configuration not stated),7.2,
CCOC(=O)Cc1nnc(NC(=O)COc2ccc(OC)cc2)s1,-0.9,
COCCNC(=O)C(c1cccs1)N(C(=O)Cn1nnc2ccccc21)c1ccc(OC)cc1 (configuration not stated),-9.1,
CCCC(C)NC(=O)c1cc(Cl)ccc1OC (configuration not stated),1.7,
CC(C)(C)c1nn(-c2ccccc2)c2[nH]c(=O)c(CNCc3ccc4c(c3)OCO4)cc12,7.1,
CCOC(=O)/C(=C\c1cccnc1)C(=O)c1cc(C(C)=O)c(Nc2ccccc2)s1,-53.9,
COc1nc(Nc2ccc(C(C)C)cc2)nc(OC)n1,46.8*,VCAM1 pot conf=-0.4
C/C=C/c1ccc(OCCn2cncn2)c(OC)c1,-9.8,
COCCNC(=O)CSc1nc2ccccc2c(=O)n1CCCC(=O)NCc1ccccc1,3.6,
CCOC(=O)c1[nH]c2ccc(OC)cc2c1C,-4.2,
CCOC(=O)C1=C(C)NC(C)=C(C(=O)OCC)C1C(=O)OC1CCOC1=O (configuration not stated),-6.8,
COC(=O)c1cc(NC(=O)CCc2c(C)nc3ncnn3c2C)cc(C(=O)OC)c1,8.5,
Cc1nnc(Nc2ccc3c(c2)ncn3C)c2ccccc12,-3.7,
Cc1ccc(S(=O)(=O)N2CCCC(C(=O)NCCc3ccc4c(c3)OCO4)C2)cc1 (configuration not stated),-1.2,
NC(=O)C1CCN(C(=O)CCSc2ccccc2)CC1,5.1,
CC(C)(C)NC(=O)Cn1c(SCC(N)=O)nc2ccccc21,-1.0,
CSc1n[nH]c(NCc2cccs2)n1,35.4,
SMILES,VCAM1 pot,others
CN(C)S(=O)(=O)N(CC(=O)Nc1cccc(F)c1)c1ccccc1,-4.4,
COc1ccc2c(C(=O)CN(C)C3CCCCC3)c[nH]c2c1,-7.4,
Cc1ccc(-c2cc(=O)[nH]c3ccccc23)cc1,18.3,
Cc1cccc(NC(=O)c2cccc(N3C(=O)C4C5CCC(C5)C4C3=O)c2)c1C (configuration not stated),-2.1,
COc1ccc(OCC(=O)N2CC3(C)CC2CC(C)(C)C3)cc1 (configuration not stated),-18.0,
CCOC(=O)c1c(C)c(C(=O)N2CCc3ccccc3C2)c(C)n1CC,6.9,
COc1ccc(-c2nc(-c3cccc(C)c3)no2)cc1OC,53.6*,VCAM1 pot conf=-17.3
Cc1ccc(-c2nnn(CC(=O)N(Cc3ccco3)C(C(=O)NC3CCCC3)c3cccs3)n2)o1 (configuration not stated),-3.2,
CC(C)Oc1cc(NC(=O)CSCC(=O)Nc2cccc(C(F)(F)F)c2)c(Cl)cc1Cl,-3.8,
CCOC(=O)C1=NN(c2ccccc2C)C2=NC(C)=C(C(=O)OC)C(c3cccs3)N12 (configuration not stated),14.8,
CC(C)(C)n1ncc(Oc2ccc(Oc3cnn(C(C)(C)C)c(=O)c3Cl)cc2)c(Cl)c1=O,1.9,
Cc1ccccc1/C(N)=N/OC(=O)/C=C/c1ccccc1,38.0*,VCAM1 pot conf=-12.8
COC(=O)c1c(NC(=O)CSc2nnc(-c3cccnc3)n2Cc2ccco2)sc(C)c1C,6.6,
CCCC(C(=O)NC1CCCC1)N(CCCN1CCOCC1)C(=O)c1snc(C(N)=O)c1N (configuration not stated),-78.3,
O=C(COC(=O)c1ccncc1)NC(=O)C1CCCCC1,2.2,
COc1cccc(/C=N/NC(=O)CC(=O)NCCc2ccc(OC)c(OC)c2)c1,5.2,
O=C(NCc1ccco1)c1n[nH]c(=O)c2ccccc12,-5.4,
CNC(=S)N1N=C(c2ccc(Br)cc2)CC1c1ccc(Br)cc1 (configuration not stated),69.0*,VCAM1 pot conf=0.0
Cn1c(Cc2ccccc2)nnc1SCC(=O)Nc1ccc2c(c1)OCO2,1.6,
Cc1cccc(-c2nnc(-c3cccc(NC(=O)Cc4cccs4)c3)o2)c1,-3.9,
CC(C)c1cc(C(=O)NCc2ccco2)no1,-10.0,
CCOC(=O)Cn1c(C)nc2ccccc21,-6.1,
CCn1ncc(/C=C/C(=O)Nc2c(C)nn(Cc3ccc(Cl)cc3Cl)c2C)c1C,4.6,
CS(=O)(=O)N(CC(=O)N1CCN(c2ccccc2F)CC1)c1cc(C(F)(F)F)ccc1Cl,-3.4,
CCOC(=O)c1ccc(Nc2c(CC)c(C)nc3ncnn23)cc1,?,VCAM1 pot conf=-8.0
SMILES,VCAM1 pot,others
c1cncc(-c2nc(-c3ccc4c(c3)OCO4)cs2)c1,20.4,
Cc1nc2ccccc2n1CCCOc1ccccc1,-61.9,
Cc1cc(C)n(C(=O)COc2ccc(Cl)cc2Cl)n1,43.3*,VCAM1 pot conf=-12.0
CCOC(=O)c1cnc2c(-c3ccccc3)cnn2c1N,?,VCAM1 pot conf=-4.4
O=C(CSc1cccs1)Nc1ccc2ccccc2c1,12.5,
Clc1ccc(CSc2cc3c(nn2)-c2ccccc2CC3)cc1,-9.5,
CC(C)c1ccc(NC(=O)c2ccc(Br)o2)cc1,0.7,
Cc1[nH]n(-c2ccc([N+](=O)[O-])cc2)c(=O)c1N=Nc1nc2ccccc2s1,-52.4,
CCOC(=O)/C(=C\c1ccccc1)C(=O)c1cc(C(C)=O)c(Nc2ccccc2)s1,67.6*,VCAM1 pot conf=-12.6
C=CCc1ccc(OCc2ccc(C(=O)OC)o2)c(OC)c1,-0.5,
O=C(CN(C(=O)Cn1nnc(-c2cccs2)n1)c1ccc2c(c1)OCCO2)NC1CCCCC1,55.6*,VCAM1 pot conf=-18.1
Clc1ccc(COc2ccccn2)cc1Cl,-7.6,
O=C(Nc1cccc2ccccc12)N1CCc2ccccc2C1,-2.6,
CCc1noc(C)c1C(=O)Nc1sc(C(=O)N(C)C)c(C)c1C(=O)OC,-1.6,
CCN1CCN(C(c2cccs2)C(C)NS(=O)(=O)c2ccc(Br)cc2)CC1 (configuration not stated),3.9,
CC(=O)Oc1oc(-c2ccccc2)nc1/C=N/c1ccccn1,89.3*,VCAM1 pot conf=-4.4
Cc1nc(CS(=O)c2ccccc2)cc(N2CCOCC2)n1 (configuration not stated),-16.3,
CCOC(=O)Cc1csc(SCC(=O)/C(C#N)=C(\C)N)n1,-59.2,
O=C(NCCN1CCN(c2ccccc2F)CC1)C1CCCN(S(=O)(=O)c2cnc[nH]2)C1 (configuration not stated),4.6,
CCCCCCCC1CC(CSc2ncn[nH]2)OC1=O (configuration not stated),88.9*,VCAM1 pot conf=-14.4
Cn1c(SCC(=O)NCc2ccc(F)cc2)nc2ccccc21,49.9*,VCAM1 pot conf=-2.1
Cc1ccccc1CSc1nncn1N,-13.4,
Cn1c(-c2ccccc2O)cc2ccccc21,8.0,
COc1cccc(N/C=C(\C#N)c2ccc(OCCCF)cc2)c1,0.0,
Cc1ccc(C(C)NC(=O)/C(C#N)=C\c2c(C)[nH]c3ccccc23)cc1 (configuration not stated),51.8*,VCAM1 pot conf=-14.9
CCCCOCCCNC(=O)c1cccs1,-89.5,
CC1OC(Nc2cccc3ccccc23)C(O)C(O)C1O (configuration not stated),?,VCAM1 pot conf=-0.5
O=C(Cc1ccccc1)Nc1ccc2oc(-c3cccnc3)nc2c1,1.8,
